Reference: PubChem BioAssay AID1654 (Sanford-Burnham Center for Chemical Genomics, 2009)
About 1,500 (0.52%) of roughly 290,000 compounds were called active. Cut-off read from the data, not from the text of the source: active = inhibition above about 50%; inactive = the rest. The list comes from a sample in which actives are over-represented; it also holds similar structures and randomly drawn compounds.

Target: Dual specificity protein phosphatase 3 (Homo sapiens) (UniProt P51452)
Assay: VHR1 phosphatase inhibitors, primary screen, biochemical, absorbance, uHTS (AID 1654)
[1] = recombinant VHR phosphatase, pNPP absorbance, at 13.3 µM, stronger effect = higher value

Sequence of Dual specificity protein phosphatase 3 (Homo sapiens) (P51452 whole entry, looked up): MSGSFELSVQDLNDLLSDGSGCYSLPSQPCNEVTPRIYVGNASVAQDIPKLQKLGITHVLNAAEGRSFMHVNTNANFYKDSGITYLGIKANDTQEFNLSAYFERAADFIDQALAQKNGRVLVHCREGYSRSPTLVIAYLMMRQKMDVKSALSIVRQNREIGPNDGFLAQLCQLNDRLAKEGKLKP

SMILES: O=C(Nc1cc(-c2nc3ncccc3o2)ccc1Cl)c1ccco1
- inhibition [1]: 24% (inactive)

SMILES: COc1cc(S(=O)(=O)N2CCN=C2c2ccccc2)ccc1Cl
- inhibition [1]: 47.5% (inactive)

SMILES: COc1cc(NC(=S)N2CCCC(C)C2)cc(OC)c1OC (stereo unspecified)
- inhibition [1]: 56.3% (active)

SMILES: Cc1noc(C)c1CCC(=O)N1CCCC(CO)(Cc2ccccc2)C1 (stereo unspecified)
- inhibition [1]: 5.7% (inactive)

SMILES: Cc1ccc(S(=O)(=O)N(CC(O)CN2C(=O)NC(C)(C)C2=O)c2cccc([N+](=O)[O-])c2)cc1 (stereo unspecified)
- inhibition [1]: 6.7% (inactive)

SMILES: Cc1ccc(S(=O)(=O)NCC2CCC(C(=O)N3CCOCC3)CC2)cc1 (stereo unspecified)
- inhibition [1]: 52% (active)

SMILES: COc1ccccc1OCCNC(=O)CCNC(=O)c1ccccc1Cl
- inhibition [1]: -2.5% (inactive)

SMILES: CCOC(=O)c1cccc(NC(=O)CCc2nnc3ccc(N4CCOCC4)nn23)c1
- inhibition [1]: 10.4% (inactive)

SMILES: COCC1CCN(C(=O)C2CCC(=O)N(CC3CCCCC3)C2)CC1 (stereo unspecified)
- inhibition [1]: 6.5% (inactive)

SMILES: CCCn1nnnc1NCc1ccc(CC)cc1
- inhibition [1]: 10.8% (inactive)

SMILES: Cc1ccc(C2C3=C(Nc4[nH]n(-c5ccccc5)c(=O)c42)c2ccccc2C3=O)cc1 (stereo unspecified)
- inhibition [1]: 1.7% (inactive)

SMILES: CN(C(=O)C1CCN(c2ncnc3c2nc2n3CCCCC2)CC1)C1CCCCC1
- inhibition [1]: 21.1% (inactive)

SMILES: Cc1ccc(S(=O)(=O)N(CC(=O)Nc2cccnc2)c2ccc(Br)cc2)cc1
- inhibition [1]: -1.5% (inactive)

SMILES: CNC(=O)COC(=O)c1cc(-c2ccc(OC)cc2)nc2ccccc12
- inhibition [1]: 11% (inactive)

SMILES: COc1ccccc1S(=O)(=O)c1c(C)cc(C)[nH]c1=O
- inhibition [1]: 8.8% (inactive)

SMILES: CCCn1c(C(O)c2cc(OC)ccc2OC)nc2ccccc21 (stereo unspecified)
- inhibition [1]: 6.4% (inactive)

SMILES: COC(=O)CN1C(=O)[C@H]2[C@@H](/C=C/c3ccccc3)N3C(=O)CN(Cc4ccccc4)C(=O)[C@@]3(Cc3ccccc3)[C@H]2C1=O
- inhibition [1]: 13.4% (inactive)

SMILES: COc1ccc2oc(=O)cc(CN3CCOCC3)c2c1
- inhibition [1]: -2.3% (inactive)

SMILES: CCc1ccc(N2CC(C(=O)N3CCCCCC3)CC2=O)cc1 (stereo unspecified)
- inhibition [1]: 30.7% (inactive)

SMILES: CCOC(=O)c1ccc2[nH]c3c(c2c1)CCCC3NC=O (stereo unspecified)
- inhibition [1]: 5.2% (inactive)

SMILES: Cc1c(CC(=O)NCCCCCC(=O)O)c(=O)oc2cc3occ(-c4ccccc4)c3cc12
- inhibition [1]: -11% (inactive)

SMILES: CCOC(=O)CCc1c(C)c2ccc(OCc3nn[nH]n3)c(C)c2oc1=O
- inhibition [1]: -7.7% (inactive)

SMILES: CC(C)CC(=O)NC(=S)NNC(=O)c1cccc([N+](=O)[O-])c1
- inhibition [1]: -16.7% (inactive)

SMILES: NC(=O)N1CCc2ccccc21
- inhibition [1]: 30.9% (inactive)

SMILES: CCCCC(=O)NCc1ccc(F)cc1
- inhibition [1]: -4.1% (inactive)

SMILES: Cc1cc(C)c(S(=O)(=O)c2cc(F)ccc2C)c(=O)[nH]1
- inhibition [1]: 56.9% (active)

SMILES: Cc1cccc(C)c1NC(=O)C(Cl)C(=O)c1ccccc1 (stereo unspecified)
- inhibition [1]: 0% (inactive)

SMILES: Cc1[nH]c2ccccc2c1/C=N\NC(=O)Cn1nnc(-c2ccccc2)n1
- inhibition [1]: -6.7% (inactive)

SMILES: O=C(Cn1nnc(-c2ccccc2)n1)N/N=C/c1ccc(-c2ccc(Cl)cc2)o1
- inhibition [1]: 50.8% (active)

SMILES: Nc1nnnn1CC(=O)N/N=C/c1ccc(-c2cccc(Cl)c2)o1
- inhibition [1]: 5.3% (inactive)

SMILES: Cc1ccc(-c2nc(CS(=O)(=O)CC(=O)NCc3ccc4c(c3)OCO4)c(C)o2)cc1
- inhibition [1]: 9.7% (inactive)

SMILES: CN1C2CCC1/C(=C\c1ccccc1Cl)C(=O)/C2=C\c1ccccc1Cl
- inhibition [1]: -0.2% (inactive)

SMILES: CCc1ccc(/C=C2\SC(N3CCOCC3)=NC2=O)cc1
- inhibition [1]: 19.9% (inactive)

SMILES: Cc1ccsc1/C=C1\SC(N2CCOCC2)=NC1=O
- inhibition [1]: 51% (active)

SMILES: Cc1ccc(N2CCN(C3=NC(=O)/C(=C\c4cccs4)S3)CC2)cc1
- inhibition [1]: -10.9% (inactive)

SMILES: O=[N+]([O-])c1cc(C(F)(F)F)ccc1NCCc1ccncc1
- inhibition [1]: -7.6% (inactive)

SMILES: Cc1cc(C)n2nc(CNS(=O)(=O)c3c(F)c(F)c(F)c(F)c3F)nc2n1
- inhibition [1]: 51.3% (active)

SMILES: Cc1cc(C)n2nc(SCC(N)=O)nc2n1
- inhibition [1]: 24.2% (inactive)

SMILES: Cc1cc(C)n2nc(C(=O)NC(C)(C)C)nc2n1
- inhibition [1]: 38.4% (inactive)

SMILES: CCOC(=O)c1c(C)[nH]c(C2=NNC(=NC(C)COC)SC2)c1C (stereo unspecified)
- inhibition [1]: 8.2% (inactive)

SMILES: Cc1ccc2oc(C(=O)N3CCN(C)C[C@@H]3C(C)C)c(C)c2c1
- inhibition (recombinant VHR phosphatase, pNPP absorbance; at 13.3 µM; stronger effect = higher value): 80.7% (inactive)
- inhibition (recombinant VHR phosphatase, pNPP absorbance; measured here: average of confirmation repeats; at 13.3 µM; stronger effect = higher value): -20.8%

SMILES: Cc1ccccc1OCC(=O)NNC(=O)c1cc(S(=O)(=O)N(C)C)ccc1N1CCCC1
- inhibition [1]: -23.3% (inactive)

SMILES: COCCNC(=O)c1ccc(S(=O)(=O)c2ccc(Cl)cc2)c(NC(C)=O)c1
- inhibition [1]: 13.8% (inactive)

SMILES: COCCNC(=O)c1snc2ccc(Cl)cc12
- inhibition [1]: 50% (active)

SMILES: COCCNC(=O)c1ccc2c(c1)ncn2-c1ccc(C)c(Cl)c1
- inhibition [1]: 5.8% (inactive)

SMILES: Cc1ccc(C(=O)O/N=C(\N)c2ccccn2)cc1Cl
- inhibition [1]: 11.4% (inactive)

SMILES: CC1CCN(S(=O)(=O)c2ccc(S(=O)(=O)NCc3cccnc3)cc2)CC1
- inhibition [1]: 40% (inactive)

SMILES: O=S(=O)(NCc1cccnc1)c1ccc(Cl)nc1
- inhibition [1]: 50.3% (active)

SMILES: O=S(=O)(NCc1cccnc1)c1ccc(Br)s1
- inhibition [1]: 35.9% (inactive)

SMILES: Cc1ccc(NC(=O)CN(C)C(=O)COC(=O)C(C)(C)Oc2ccc(Cl)cc2)cc1
- inhibition [1]: -4.4% (inactive)

SMILES: CC(=O)OCCN(CCCn1c(-c2ccncc2)nc2ccccc21)c1nc(-c2ccc(C)cc2)cs1
- inhibition [1]: 9.5% (inactive)

SMILES: COc1ccc(C(CCN(Cc2ccc(OC)c(OC)c2)C(=O)CCl)c2ccccc2)cc1 (stereo unspecified)
- inhibition [1]: 0.4% (inactive)

SMILES: Cc1ccc2c(c1)C(c1ccccc1)N(C(=O)c1ccc(F)cc1)CC(=O)N2 (stereo unspecified)
- inhibition [1]: 23.9% (inactive)

SMILES: Cc1ccc(/C=N/NC(=O)CSc2ccccn2)o1
- inhibition [1]: -2.8% (inactive)

SMILES: CCOc1ccccc1/C=N/NC(=O)CNC(=O)COc1ccccc1
- inhibition [1]: 26.2% (inactive)

SMILES: Cc1ccc(/C=N/NC(=O)CNC(=O)COc2ccccc2)o1
- inhibition [1]: 52.9% (active)

SMILES: CCOc1ccc(C(C(=O)NCCOC)N(CCOC)C(=O)CCC(=O)Nc2ccccn2)cc1 (stereo unspecified)
- inhibition [1]: 36.3% (inactive)

SMILES: COc1ccc(CCNC(=O)C2CCCN(S(=O)(=O)c3ccc(OC)cc3)C2)cc1 (stereo unspecified)
- inhibition [1]: -35.9% (inactive)

SMILES: CN(Cc1ccccc1)CC(O)COc1ccc(CNCc2cc3ccccc3s2)cc1 (stereo unspecified)
- inhibition [1]: 55.5% (active)

SMILES: COc1cc2cc(C(=O)N/N=C/c3cccc(OC)c3OC)[nH]c2cc1OC
- inhibition [1]: 58.2% (active)
